The text below walks through data of PubChem BioAssay (NCATS).

“And” between values parts separate entries of the source, which are not always exact repeats. Equal values may be shown once. Results filed as inconclusive are left out. The source made the active and inactive calls. Unless noted, the call rests on the fitted dose curve; in most records, active means well fitted curve in the direction sought with a large enough effect; inconclusive means small, poorly fitted or top-dose-only effect, or another doubt; inactive means no such curve, though single readings can be large; an effect the other way counts as inactive or inconclusive.

The target of assay [1] is T1, Hexokinase-4 (Homo sapiens) + Glucokinase regulatory protein (Homo sapiens) (UniProt P35557+Q14397). In words: qHTS assay for inhibitors of recombinant human GCK-GKRP interaction: HTRF assay (AID 743207).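 Further: 0% = DMSO with GCK present and -100% = DMSO wells lacking GCK.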 In a few lines:
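HTRF read-out (ex 320 nm; 615/665 nm emission) after 60 min RT equilibration of 5 nM GST-GCK, 5 nM FLAG-GKRP, 2 uM S6P, compound and anti-FLAG/anti-GST detection antibodies; signal normalized between DMSO wells with and without GCK.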
(In qHTS, concentration-response curves come from the screen itself.)

Assay [2] in a line: qHTS Assay for Identifying Gametocytocidal Compounds (AID 743244). Further: potency means the concentration at half of the fitted maximal effect.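 On max response: on the % scale 0 is the no-effect control and ±100 the full control effect; actives lower the fluorescent signal which means gametocytes are killed.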 The settings on record: P. falciparum 3D7 stage III-V gametocytes, alamarBlue, 72 h; max response: stronger effect = lower value. In a few lines: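 Compounds are pinned into medium, gametocytes (stage III–V, 3D7, 20,000 cells/well) added, and plates held 72 h at 37 °C in 5% CO2. AlamarBlue follows for 24 h before fluorescence reading.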

Assay [3] in a line: qHTS profiling of the MIPE4 collection as inhibitors of Plasmodium falciparum (3D7) proliferation (AID 743344; call rule not given here;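 further: scaled between DMSO vehicle wells and 0.29 µM artemisinin as full inhibition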). The settings on record: P. falciparum 3D7 in erythrocytes, SYBR Green DNA fluorescence, 72 h; at 28.5 µM (top of the series) unless noted. In a few lines:
(§1)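 Erythrocytes infected with P. falciparum (0.3% parasitemia, 2.5% hematocrit) incubated with compounds 72 h at 37 C, 5% CO2. Lysis with saponin/Triton buffer containing SYBR Green I, overnight at room temperature in the dark; DNA fluorescence (485/535 nm) normalised to 0.29 uM artemisinin and DMSO.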

Assay [4] is described as follows: qHTS profiling of the MIPE4 collection as inhibitors of Plasmodium falciparum (DD2) proliferation (AID 743345; call rule not given here). As to conditions: P. falciparum Dd2 in erythrocytes, SYBR Green DNA, 72 h; at 28.5 µM (top of the series) unless noted. In a few lines:
as §1

A short description of assay [5]: qHTS profiling of the MIPE4 collection as inhibitors of Plasmodium falciparum (DD2) proliferation (Rep 2) (AID 743346; call rule not given here). As to conditions: P. falciparum Dd2 in erythrocytes, SYBR Green DNA, 72 h; at 28.5 µM (top of the series) unless noted. In a few lines:
as §1

Assay [6] is described as follows: qHTS profiling of the MIPE4 collection as inhibitors of Plasmodium falciparum (HB3) proliferation (AID 743347; call rule not given here;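 further: plate controls were DMSO vehicle wells for no effect and artemisinin wells for full effect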). As to conditions: P. falciparum HB3 in erythrocytes, SYBR Green DNA, 72 h; at 28.5 µM (top of the series) unless noted. A digest of the protocol:
as §1

Assay [7] is described as follows: High-throughput drug toxicity screening in the BPDCN cell line Gen2.2 (AID 1224824; call rule not given here;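 further: cells exposed to compounds for 48 h before reading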). As to conditions: Gen2.2 BPDCN cells; at 45.8 µM (top of the series) unless noted. In a few lines: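 CellTiter-Glo luminescence after 48 h compound exposure of Gen2.2 cells; percent activity set with DMSO as 100% and bortezomib (9.2 uM final) as 0%. Cells seeded at 500 per well, RPMI + 10% FBS, 37 °C.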

A short description of assay [8]: High-throughput drug toxicity screening in the BPDCN cell line Cal-1 (AID 1224825; call rule not given here). The settings on record: Cal-1 BPDCN cell viability, qHTS; at 45.8 µM (top of the series) unless noted. A digest of the protocol:
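Exponentially growing Cal-1 cells, 500 per well in phenol red-free RPMI with 10% FBS, were exposed to compounds for 48 h at 37 °C, 5% CO2. Viability was read by CellTiter-Glo luminescence and normalised to DMSO (100%) and 9.2 uM bortezomib (0%).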

A short description of assay [9]: qHTS assay for measurement of the activity of small molecule inhibitors on Zika virus induced Caspase-3 activity in human iPSC derived neural progenitor cells (hNPCs) (AID 1224857). Further: % of control where 0% means no effect; nearly all actives have a fitted effect of over 65% in size. A digest of the protocol:
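Pretreat hNPCs with compound 1 h; infect ZIKV 2 FFU/cell; 6 h 37 C, 5% CO2; Caspase-Glo 3/7, 30 min RT; luminescence; normalize to no-virus and virus-only wells.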

Assay [10] in a line: qHTS assay for measurement of the activity of small molecule inhibitors on Zika virus induced Caspase-3 activity in human astrocytoma cells (AID 1224859).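 Further: plate controls were ZIKV-infected untreated cells for no effect and uninfected cells for full effect.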 In a few lines: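 Human SNB-19 astrocytoma cells in RPMI 1640 with 10% FBS receive compound one hour ahead of Zika virus at 2 FFU/cell. After 6 h infection, caspase-3/7 activity is detected by Caspase-Glo luminescence.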
Assay [11] is described as follows: qHTS Screen of the MIPE 4.0 Collection Against Ewings Sarcoma (RDES) (AID 1259252). Further: nearly all actives have a fitted effect of over 35% in size. Further: potency means the concentration at half of the fitted maximal effect. A digest of the protocol:
(§2)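 Compound titrations go onto adherent log-phase cells 4 h after seeding, incubate 48 h at 37C, then CellTiter-Glo luminescence reports viability relative to DMSO and cell-free controls.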

The nature of assay [12]: qHTS Screen of the MIPE 4.0 Collection Against Ewings Sarcoma (TC71) (AID 1259253). Further: nearly all actives have a fitted effect of over 40% in size. Further: potency means the concentration at half of the fitted maximal effect. A digest of the protocol:
as §2

The nature of assay [13]: qHTS Screen of the MIPE 4.0 Collection Against Ewings Sarcoma (TC32) (AID 1259256). Further: nearly all actives have a fitted effect of over 45% in size. Further: potency means the concentration at half of the fitted maximal effect. In a few lines: as §2
In assay [14] the target is T1, Hexokinase-4 (Homo sapiens) + Glucokinase regulatory protein (Homo sapiens). As to the kind of experiment: qHTS assay for inhibitors of recombinant human GCK-GKRP interaction: ADP-Glo assay (AID 743206).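 Further: plate controls were DMSO plus enzyme for no effect and no enzyme for full effect.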 In a few lines:
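GST-GCK and FLAG-GKRP (15 nM each in the dispensed mix, with 2 uM S6P) react with 0.4 mM ATP and 5 mM glucose (final) in Hepes pH 7.6 for 60 min at room temperature. ADP is measured by ADP-Glo luminescence.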

The nature of assay [15]: qHTS assay for cell viability of HEK293 cells (AID 743288). Further: on the % scale 0 is the no-effect control and ±100 the full control effect; nearly all actives have a fitted effect of over 50% in size. The settings on record: ATP luminescence (CellTiter-Glo), 18 h; max response: stronger effect = lower value. A digest of the protocol:
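Environmental chemicals tested in qHTS format against parental HEK293 cells; 18 h treatment, 37 C; read-out ATP luminescence (CellTiter-Glo), 30 min RT development.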

A short description of assay [16]: qHTS assay for cell viability of the p53RE-bla HCT-116 cell line (AID 743292). Further: on the % scale 0 is the no-effect control and ±100 the full control effect; nearly all actives have a fitted effect of over 55% in size. In a few lines: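 ATP-based luminescent viability (CellTiter-Glo, 30 min RT) after 16 h compound treatment at 37 C of p53RE-bla HCT-116 cells, seeded at 4,000 cells/well and rested 5 h before dosing.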
The nature of assay [17]: qHTS Screen of the MIPE 4.0 Collection Against Ewings Sarcoma (EW8) (AID 1259255). Further: nearly all actives have a fitted effect of over 35% in size. Further: potency means the concentration at half of the fitted maximal effect.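 On viability: 100% = DMSO-treated cells and 0% = medium-only wells without cells.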 A digest of the protocol:
as §2

T1 sequence (P35557 whole entry, looked up): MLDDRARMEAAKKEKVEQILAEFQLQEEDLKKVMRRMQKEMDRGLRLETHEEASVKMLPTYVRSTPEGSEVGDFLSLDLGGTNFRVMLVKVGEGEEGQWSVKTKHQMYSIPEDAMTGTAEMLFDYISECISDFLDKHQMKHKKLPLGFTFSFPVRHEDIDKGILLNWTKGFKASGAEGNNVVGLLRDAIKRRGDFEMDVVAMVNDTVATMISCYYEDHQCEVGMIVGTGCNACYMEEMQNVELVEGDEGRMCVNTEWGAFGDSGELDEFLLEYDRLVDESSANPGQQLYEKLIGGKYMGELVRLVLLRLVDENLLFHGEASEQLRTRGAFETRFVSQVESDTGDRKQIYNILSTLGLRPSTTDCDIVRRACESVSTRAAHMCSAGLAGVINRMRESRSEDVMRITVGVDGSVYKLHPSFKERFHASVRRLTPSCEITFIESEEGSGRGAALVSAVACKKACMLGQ
T1 sequence (Q14397 whole entry, looked up): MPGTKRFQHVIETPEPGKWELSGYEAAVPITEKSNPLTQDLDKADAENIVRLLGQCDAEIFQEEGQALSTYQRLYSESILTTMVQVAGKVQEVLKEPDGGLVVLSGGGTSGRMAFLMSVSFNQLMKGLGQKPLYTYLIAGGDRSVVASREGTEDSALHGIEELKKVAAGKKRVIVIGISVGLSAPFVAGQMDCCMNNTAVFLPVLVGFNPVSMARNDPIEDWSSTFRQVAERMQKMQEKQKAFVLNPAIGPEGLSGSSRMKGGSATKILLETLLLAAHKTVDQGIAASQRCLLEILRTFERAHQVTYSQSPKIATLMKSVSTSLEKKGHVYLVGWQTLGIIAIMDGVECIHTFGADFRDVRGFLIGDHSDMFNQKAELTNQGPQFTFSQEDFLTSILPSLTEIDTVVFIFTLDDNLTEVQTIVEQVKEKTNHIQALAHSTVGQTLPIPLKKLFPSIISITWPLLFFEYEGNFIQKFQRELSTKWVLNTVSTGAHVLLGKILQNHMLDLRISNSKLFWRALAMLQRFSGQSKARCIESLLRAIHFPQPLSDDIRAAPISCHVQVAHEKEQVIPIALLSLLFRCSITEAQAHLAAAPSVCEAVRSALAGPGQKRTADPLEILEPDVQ

As for `NC(=O)NO`, the Potency entry in assay [1], in assay [9], in [10] and in assay [13] was “inactive” throughout. In assay [2], the max response is -4.54% (inactive) and 19.4% (inactive). In assay [3], this compound gave a parasite growth, % of DMSO control of 93.9%. Moreover, the parasite growth remaining, % of DMSO control (lower = more inhibition) in assay [4] is 97.5%. The compound further came in with a parasite growth, % of control (lower = inhibition) in assay [5] of 95.5%. The compound further came in with a growth, % of control in assay [6] of 96.8%. Also, the cell viability, % of control (lower = more cytotoxic) in [7] is 4.63%. Moreover, in assay [8], the viability (% of control) was determined as 2.6%. Besides, the Potency in assay [11] was 20.9 µM (active); in [12], 5.9 µM (active).

As to `Cn1c(=O)c2[nH]cnc2n(C)c1=O`, the Potency result in assay [14], in assay [1], in assay [16], in assay [9], in [10] and in [12] was “inactive” throughout. The max response in assay [2] was 2.17% (inactive) and 13.8% (inactive); in [15], 2.06% (inactive). The parasite growth remaining, % of DMSO control (lower = more inhibition) in assay [4] is 102%. Moreover, the cell viability, % of control (lower = more cytotoxic) in assay [7] was determined as 123%. Besides, the viability (% of control) in [8] is 96.4%.

As to `CN(C)CCC=C1c2ccccc2C=Cc2ccccc21`, the Potency result in [14], in [1], in assay [9] and in [10] was “inactive” throughout. Besides, the Potency in [2] is 10 µM (active); in assay [12] it was 20.9 µM (active); in assay [17] it was 16.6 µM (active); in assay [13] it was 16.6 µM (active). The compound also displayed a parasite growth, % of DMSO control in assay [3] of 58.1%. Further, the parasite growth remaining, % of DMSO control (lower = more inhibition) in assay [4] is 62.8%. This compound also had a parasite growth, % of control (lower = inhibition) in [5] of 42.4%. Further, the growth, % of control in [6] was 68.3%. In addition, in assay [7], the cell viability, % of control (lower = more cytotoxic) worked out at 41.3%. The viability (% of control) in assay [8] is 67.7%.

For `Nc1c2c(nc3ccccc13)CCCC2`, the Potency result in [1], in assay [16], in [9] and in assay [10] was “inactive” each time. For the same compound, the Potency was 8.91 µM (active) in [2], 26.4 µM (active) in [11], 18.7 µM (active) in [12] and 18.7 µM (active) in assay [17]. Further, in assay [15], the max response was -20.1% (inactive). The compound further had a parasite growth, % of DMSO control in [3] of 7.17%. Moreover, the parasite growth remaining, % of DMSO control (lower = more inhibition) in [4] turned out to be 15.1%. In [5], this compound registered a parasite growth, % of control (lower = inhibition) of 10.3%. Also, in assay [6], the growth, % of control is 20.2%. For the same compound, in assay [7], the cell viability, % of control (lower = more cytotoxic) was 131%. Also, the viability (% of control) in assay [8] came to 101%.

As for `COc1ccc(CCN(C)CCCC(C#N)(c2ccc(OC)c(OC)c2)C(C)C)cc1OC` (centres undefined), the Potency entry in assay [14], in assay [1], in assay [16], in [9], in [10] and in [11] was “inactive” throughout. For the same compound, the Potency result in assay [17] is “inactive”. The max response in assay [15] is 0.749% (inactive). Also, the cell viability, % of control (lower = more cytotoxic) in assay [7] turned out to be 96.5% [at 92.2 µM]. For the same compound, the viability (% of control) in assay [8] was 105% [at 92.2 µM].

Take `CC[N+](CC)(CC)CCOc1cccc(OCC[N+](CC)(CC)CC)c1OCC[N+](CC)(CC)CC`: the Potency result in assay [14], in assay [1], in assay [9], in [11], in assay [12] and in [17] was “inactive” each time. In addition, in [13], the Potency result was “inactive”. The max response in assay [2] is 4.54% (inactive) and -6.53% (inactive). Further, in assay [4], the parasite growth remaining, % of DMSO control (lower = more inhibition) was 104%. For the same compound, the cell viability, % of control (lower = more cytotoxic) in assay [7] came out at 124%. Moreover, the viability (% of control) in assay [8] stood at 111%.

Regarding `Cn1cnc2c1c(=O)[nH]c(=O)n2C`, the Potency result in assay [14], in [1], in [16] and in assay [9] was “inactive” each time. The max response was -9.46% (inactive) and -3.09% (inactive) in assay [2]; -4% (inactive) in assay [15]. Moreover, the parasite growth, % of DMSO control in [3] worked out at 8.09%. Further, in assay [4], the parasite growth remaining, % of DMSO control (lower = more inhibition) was determined as 7%. Also, the parasite growth, % of control (lower = inhibition) in [5] was 25.4%. Moreover, the growth, % of control in assay [6] was 9%. In addition, in [7], the cell viability, % of control (lower = more cytotoxic) came out at 12.2%. For the same compound, the viability (% of control) in assay [8] came out at 13.2%. Besides, the Potency in assay [12], in assay [17] and in assay [13] was 23.5 µM (active) throughout.
